About 83,000 compounds went through this panel and 20% of them were active in at least one assay; those are over-represented in the sample as a whole.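 Interpretation: 100, growth as untreated; towards 0, rising growth inhibition; 0, no net growth; 0 to -100, cell death. Compounds scoring below 10 were considered active.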 A number with no mark means an inactive call. The source made the active and inactive calls.
Legend:
Assay in all cases: NCI-60 one-dose screen, 48 h (100 = growth as untreated, 0 = no growth, -100 = all killed)
Settings in all cases: 10 µM unless noted
SR leukemia = tested on: SR leukemia
RPMI-8226 leukemia = tested on: RPMI-8226 leukemia
OVCAR-8 ovarian = tested on: OVCAR-8 ovarian
OVCAR-5 ovarian = tested on: OVCAR-5 ovarian
OVCAR-4 ovarian = tested on: OVCAR-4 ovarian
SK-OV-3 ovarian = tested on: SK-OV-3 ovarian
IGROV1 ovarian = tested on: IGROV1 ovarian
OVCAR-3 ovarian = tested on: OVCAR-3 ovarian
HS 578T breast = tested on: HS 578T breast
NCI/ADR-RES ovarian = tested on: NCI/ADR-RES ovarian
T-47D breast = tested on: T-47D breast
BT-549 breast = tested on: BT-549 breast
MDA-MB-435 melanoma = tested on: MDA-MB-435 melanoma
SW-620 colon = tested on: SW-620 colon
MCF7 breast = tested on: MCF7 breast
HCT-116 colon = tested on: HCT-116 colon
HCC-2998 colon = tested on: HCC-2998 colon
KM12 colon = tested on: KM12 colon

Row | Compound | growth (SR leukemia) | growth (RPMI-8226 leukemia) | growth (OVCAR-8 ovarian) [%] | growth (OVCAR-5 ovarian) [%] | growth (OVCAR-4 ovarian) [%] | growth (SK-OV-3 ovarian) [%] | growth (IGROV1 ovarian) | growth (OVCAR-3 ovarian) | growth (HS 578T breast) [%] | growth (NCI/ADR-RES ovarian) [%] | growth (T-47D breast) | growth (BT-549 breast) [%] | growth (MDA-MB-435 melanoma) [%] | growth (SW-620 colon) | growth (MCF7 breast) [%] | growth (HCT-116 colon) | growth (HCC-2998 colon) | growth (KM12 colon) [%]
1 | CCCCC#Cc1c(I)n(C2OC(CO[Si](C)(C)C(C)(C)C)C3OC(C)(C)OC32)c(=O)n(C(=O)c2ccccc2)c1=O (centres undefined) | 5.85% (active) | -55.2% (active) | 48.8 | 87.2 | 82.6 | 106 | 27.4% | -59.7% (active) | 12 | 74 | -10.1% (active) | 27.5 | 44.8 | -49.2% (active) | 28.9 | 14.7% | -9.34% (active) | 71.7
2 | C=C1C(=O)O[C@H]2[C@H]1CC/C(COC(=O)NCc1ccc(Cn3c(=O)sn(-c4ccccc4)c3=O)cc1)=C\CC[C@@]1(C)O[C@@H]21 | -4.67% (active) | 1.88% (active) | 42 | 68.3 | 34.8 | 134 | -40.1% (active) | -15.6% (active) | 87.5 | 106 | 57.7% | 51.3 | 33.4 | -13% (active) | 15.4 | 5.85% (active) | 75.2% | 96.8
3 | Cc1cccc(NC(=O)Cn2cc(CN3CCN(c4ccnc5cc(Cl)ccc45)CC3)nn2)c1 | 78% | 63.7% | 92.7 | 96.8 | 78.1 | 76.6 | 89.1% | 91.1% | 85.1 | 91.3 | 83.8% | 86.2 | 93.4 | 90.1% | 88.2 | 95.3% | 102% | 81.6
4 | CCN(CC)C(=O)CC1=C(C)/C(=C/c2[nH]c(-c3ccc[nH]3)cc2OC)N=C1C | -30% (active) | 13.7% | 16.1 | 51.4 | 43.9 | 22.4 | 30.6% | 11.1% | 10.9 | 18.3 | 33.4% | 21.4 | 17.2 | 15.2% | 19.3 | 1.94% (active) | 30.4% | 13.9
5 | Cc1oc(-c2ccc(Cl)cc2)nc1C1=NN(C(=O)c2ccncc2)C(c2ccccc2)C1 (centres undefined) | 101% | 80.3% | 95.4 | 105 | 85.4 | 91.9 | 71.3% | 92.4% | 87.4 | 94 | 97% | 89.7 | 95.9 | 95.2% | 94 | 93.8% | 102% | 90.6
6 | CCSc1ccnc(N)n1 | 153% | 114% | 108 | 104 | 111 | 110 | 96.7% | 97.3% | 117 | 109 | 104% | 117 | 112 | 106% | 104 | 106% | 116% | 108
7 | Oc1nc(NCc2ccccc2)sc1/C=C1\C=Nc2ncccc21 | 2.17% (active) | 87.1% | 47.9 | 82.2 | 96.4 | 53.9 | 67.2% | 53.5% | 53.2 | 73.7 | 63.6% | 42.7 | 74.2 | 44.5% | 42 | 24.3% | 102% | 55
8 | CCOC(=O)c1c(C)nc2ccccc2c1/C=C/c1ccc(F)cc1 | 56.3% | 48.7% | 70.4 | 93.1 | 64.2 | 87.6 | 66.6% | 80.8% | 96.3 | 41.2 | 23.4% | 73.6 | 78.7 | 85.5% | 23.3 | 56.2% | 81.1% | 72.5
